# Results reported in the OligoGym collection.
# Biological target: VWA3A
# Experiment: pooled miR-30 sensor sort-seq; sequence = guide strand
# Conditions: shRNA
# Further: reference of the scale not given here.
row,Sequence,sensor-assay potency score (higher = more potent)
1,TTTAGGACAAGGCTGCAGCTTG,-0.774
2,TGAATGTTCTTCACTGTCCCGT,-0.182
3,TAGTGCTCCATCTTTGGGCTGT,0.398
4,TTAGCTGAAGTGTCTTTGGTTT,-0.499
5,TTCAGCTGGAGGTCGCAGCCGC,-0.797
6,TTCTGCATCATTTTTCTTCTGG,0.433
7,TTCACATCTCTTTTCTCCCTGA,0.334
8,TAAATTGTTGTGACTCACGGGA,0.0538
9,TCGAGCAGTACAACCACCCTTT,0.012
10,TTGGTGTTTGTCTTTGTCCTTG,-0.376
11,TTTCACATCTCTTTTCTCCCTG,0.76
12,TACATCCGCATAGCTCTGCTGA,-0.863

# Biological target: WBSCR16
# Experiment: as above
# Conditions: shRNA
row,Sequence,sensor-assay potency score (higher = more potent)
1,TCATTTTCGACCACCTTTCTTC,0.23
2,TTTTGGTCCAGCTCCAGGCGAT,-1.09
3,AATCTTTTGGTCCAGCTCCAGG,-1.82
4,TTATCCGTCAGGAACAGACTAT,-0.761
5,ATAGACTTCTCCTTTATCCGTC,0.592
6,TTCTTAACTTTTCCAAGCCAGG,-1.27
7,TATTGTAGTGACCCAGACCTGT,-0.394
8,TTTCGTAACATCCGCAGTCTTA,-0.626
9,TTTAACACTGCACAGCCCGTGC,-0.959
10,TTCTGGGTTGAACTCCGTCAAG,-1.57
11,TTAGCCTCGATTCTCTTCCTGA,-0.0373
12,TAGACTTCTCCTTTATCCGTCA,-0.137

# Biological target: WDFY1
# Experiment: as above
# Conditions: shRNA
row,Sequence,sensor-assay potency score (higher = more potent)
1,TTCCACACTGCAATTCCGCCGT,-0.441
2,TATAAAACAAATTTAGTCCTTT,0.214
3,TTCATCTTTGATGGAGTCGTAA,-0.712
4,TTCTCTGCTAACATCCATGTTC,-0.775
5,TTTCACTACACATTAGCTGTTC,0.757
6,TTGAGGGTTGTGATGACTGAAC,-1.35
7,TTGATCGCCTCCTTAAACCTTT,-0.0804
8,TAACTTGAGCGCTTGCTGCTGC,0.171
9,TCTTTCACTACACATTAGCTGT,-0.731
10,TAACAAGAATCACAAACCCGGA,-0.759
11,TTGACCACTGTCTCTTTTCAGC,-0.843
12,TTTCTTCTCTTCCTCATCCTGG,-0.185

# Biological target: WDR33
# Experiment: as above
# Conditions: shRNA
row,Sequence,sensor-assay potency score (higher = more potent)
1,TTTATTTTGCATCCAAGCCTGC,-0.562
2,TTTACTTCCTGAAACAACTAAC,-1.04
3,TTCAATTTTAAGTTGCTCCAGA,0.632
4,TAGATTATATCGATCTCGCATT,-0.783
